# Activity calls are given as the source filed them. How the source made its calls: active means hit-call score of the fitted dose curve at least 0.9, where 1 is the maximum; inactive means score below 0.9.
# Read-out: Monokine induced gamma interferon (MIG), CXCL9 (gene 4283)
# Experiment: BSK_3C_MIG: BioMAP Diversity Plus: 3C Assay for Monokine induced gamma interferon (MIG) Biomarker Activity (AID 2283021);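 on AC50: MIG protein level measured by immunoassay in the treated endothelial cultures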
# Details: primary human endothelial cells (HUVEC); actives raise or lower the signal
# In short: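 ELISA-measured MIG in dosed HUVEC 3C cultures at 24 h, analysed by bidirectional fitting with DMSO defining baseline activity.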
SMILES,AC50,outcome
CCOC(=O)COc1ccc2c(c1)CC(NCC(O)c1cccc(Cl)c1)CC2 (configuration not stated),28.3 µM (active),–
O=C1OC(=O)C2C3C=CC(C3)C12 (configuration not stated),–,inactive
O=P(OC(CCl)CCl)(OC(CCl)CCl)OC(CCl)CCl,–,inactive
CCCCCCCCCCCCCCCO,–,inactive
COCCOCCOCCOC,–,inactive
CC(C)=CCCC(C)CCO (configuration not stated),–,inactive
C1=CCCC=CCCC=CCC1,–,inactive
CC[C@H]1CC[C@H](NCc2cc3c(cc2OC)[C@H]2C[C@H]2C(=O)N3C)[C@H](c2ccccc2)N1,–,inactive
O=C(CCCCCCCCc1cccnc1)N1CCC(C=C(c2ccccc2)c2ccccc2)CC1,14.2 µM (active),–
CC(C)(O)c1coc(S(=O)(=O)NC(=O)Nc2c3c(cc4c2CCC4)CCC3)c1,–,inactive
CCN(C(=O)c1cc(C)cc(OC[C@H](C)Nc2ccncc2)c1)C(C)C,–,inactive
Cc1ccc(S(=O)(=O)O)cc1C,–,inactive
CNS(=O)(=O)c1cc(C(=O)N2CCC(CCN3C4CCC3CC(n3c(C)nc5ccccc53)C4)(c3cccc(F)c3)CC2)c(Cl)cc1F (configuration not stated),–,inactive
CCCCC(CC)COC(=O)CCCCCCCCC(=O)OCC(CC)CCCC (configuration not stated),–,inactive
O=C(NS(=O)(=O)/C=C/c1ccccc1)c1ccc(F)cc1Cl,–,inactive
CCOc1cccc(-n2cc(C(=O)N3CCN(c4cc(C(=O)O)c5ccccc5c4)CC3)nc2-c2ccc(C)cc2)c1,35.5 µM (active),–
O=C(OC[C@H]1O[C@@H](OC(=O)c2cc(O)c(O)c(OC(=O)c3cc(O)c(O)c(O)c3)c2)[C@H](OC(=O)c2cc(O)c(O)c(OC(=O)c3cc(O)c(O)c(O)c3)c2)[C@@H](OC(=O)c2cc(O)c(O)c(OC(=O)c3cc(O)c(O)c(O)c3)c2)[C@@H]1OC(=O)c1cc(O)c(O)c(OC(=O)c2cc(O)c(O)c(O)c2)c1)c1cc(O)c(O)c(OC(=O)c2cc(O)c(O)c(O)c2)c1,–,inactive

# From PubChem BioAssay (EPA / NIEHS)
